From PubChem
In the library only some 3.4% were active in any assay of this set; here they are far more common.
MITF inh = blocks human microphthalmia-associated transcription factor | O75030 | AlphaScreen MITF homodimerization, bead proximity signal | inhibition, % at 2.6 µM | hit rate 0.91% among 650,000 | AID 1259374; in the data active = inhibition above about 50%
TEAD-YAP inh = TEAD-YAP interaction inhibition. inhibition, % at 9.12 µM. HEK-TIYL cells, TEAD-Gal4/YAP UAS-luciferase luminescence. AID 1259422. hit rate 1.4% among 640,000; in the data active = inhibition above about 32%
GPR151 activ = activators of human GPR151; hit rate 1% among 650,000; AID 1508602; activation, % at 11.2 µM; PathHunter beta-arrestin GPR151 cells, luminescence; in the data active = activation above about 4.9%
Target sequence (Q8TDV0 whole entry, looked up): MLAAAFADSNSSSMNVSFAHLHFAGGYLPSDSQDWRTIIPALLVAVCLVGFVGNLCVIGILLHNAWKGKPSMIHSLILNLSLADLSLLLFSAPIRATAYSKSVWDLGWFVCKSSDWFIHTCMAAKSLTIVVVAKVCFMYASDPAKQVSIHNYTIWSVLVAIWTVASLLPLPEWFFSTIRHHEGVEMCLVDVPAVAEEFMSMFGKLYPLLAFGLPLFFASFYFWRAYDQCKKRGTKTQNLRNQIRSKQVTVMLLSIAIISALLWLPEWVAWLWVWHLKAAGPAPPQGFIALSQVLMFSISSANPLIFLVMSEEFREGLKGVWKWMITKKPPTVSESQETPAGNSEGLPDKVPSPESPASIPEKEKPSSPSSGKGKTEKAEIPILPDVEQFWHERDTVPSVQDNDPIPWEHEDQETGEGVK
FBW7 activator = human FBW7 E3 ligase activation, primary screen. hit rate 0.13% among 650,000. AID 1259310. normalized activity (activation), % at 26.1 µM. AlphaScreen FBW7–phospho-cyclin E peptide binding, activator screen. Q969H0; in the data active = normalized activity above about 1.9%;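 also: purified mutant Fbw7 with reduced substrate affinity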
MITF inh conf = human MITF inhibition, confirmation. shares compounds with MITF inh. AlphaScreen MITF homodimerization, biotin/His-MITF beads. inhibition, % at 2.6 µM. hit rate 16% among 4,700. AID 1259372;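 active = inhibition above a cutoff derived from the DMSO control wells, cut at about 28% in these data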;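 also: inhibitors lower the bead chemiluminescence by keeping MITF from dimerizing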
AS interf DR = optically interferes with AlphaScreen signal in dose response; shares compounds with MITF inh; AlphaScreen optical interference counterscreen, cell-free; IC50, µM; hit rate 6% among 480; call rule not given here
AS interf ctr = counter-screen: compounds optically interfering with AlphaScreen; LysRS AlphaScreen counterscreen, signal interference, triplicate; inhibition, % at 2.6 µM; shares compounds with MITF inh; AID 1259376; hit rate 7.6% among 4,700;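 active = inhibition above a cutoff derived from the DMSO control wells, cut at about 30% in these data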
Hits are given with their value.

What do the screens show for `CCCC12CN3CCN(CC(C3)C1=O)C2`?
MITF inh: inactive; TEAD-YAP inh: inactive; GPR151 activ: inactive; FBW7 activator: inactive

Results for OCC(O)CNCCc1ccc(Cl)cc1Cl (stereo unspecified) ?
MITF inh: inactive; TEAD-YAP inh: inactive; GPR151 activ: inactive; FBW7 activator: inactive

How did COc1ccc(CN2CCN(Cc3ccccc3OC)CC2)cc1 do in these assays?
MITF inh: 76.9; TEAD-YAP inh: inactive; GPR151 activ: inactive; FBW7 activator: inactive; MITF inh conf: 30.9; AS interf DR: inactive; AS interf ctr: inactive

Results for N#CCCN1CC2CC(C1)c1cccc(=O)n1C2 (stereo unspecified) ?
MITF inh: inactive; TEAD-YAP inh: inactive; GPR151 activ: inactive; FBW7 activator: inactive

What do the screens show for `Fc1ccc(CNCCc2c[nH]c3ccccc23)cc1`?
MITF inh: inactive; TEAD-YAP inh: inactive; GPR151 activ: inactive; FBW7 activator: inactive

How did c1ccc(CN2CCN(c3ccccc3)CC2)cc1 do in these assays?
MITF inh: inactive; TEAD-YAP inh: inactive; GPR151 activ: inactive; FBW7 activator: inactive

Results for COc1ccccc1N1CCN(Cc2ccc(F)cc2)CC1 ?
MITF inh: inactive; TEAD-YAP inh: inactive; GPR151 activ: inactive; FBW7 activator: inactive

Results for CCOc1ccc2nccc([C@@H](O)[C@@H]3C[C@@H]4CCN3C[C@@H]4CC)c2c1 ?
MITF inh: inactive; TEAD-YAP inh: inactive; GPR151 activ: inactive; FBW7 activator: inactive

How did COc1ccc(/C=C2\CCCc3c(-c4ccccc4)cc(-c4ccccc4)[n+](C)c32)cc1 do in these assays?
MITF inh: inactive; TEAD-YAP inh: 92; GPR151 activ: inactive; FBW7 activator: inactive

How did COc1cc(OC)c2nonc2c1[N+](=O)[O-] do in these assays?
MITF inh: inactive; TEAD-YAP inh: inactive; GPR151 activ: inactive; FBW7 activator: inactive

How did CN(C(=O)Cc1ccccc1)[C@H](CN1CCCC1)c1ccccc1 do in these assays?
MITF inh: inactive; GPR151 activ: inactive; FBW7 activator: 1.9

Results for CC(C)N1CCN(Cc2ccccc2[N+](=O)[O-])CC1 ?
MITF inh: 63; TEAD-YAP inh: inactive; GPR151 activ: inactive; FBW7 activator: inactive; MITF inh conf: inactive; AS interf ctr: inactive

What do the screens show for `Cc1cccc(CN2CCN(C(=O)COc3ccccc3)CC2)c1`?
MITF inh: 53; TEAD-YAP inh: inactive; GPR151 activ: inactive; FBW7 activator: inactive; MITF inh conf: inactive; AS interf ctr: inactive

How did Cc1ccc2c(c1)C1CN(C)CCC1N2C(=O)/C=C/c1ccc(F)cc1 (stereo unspecified) do in these assays?
MITF inh: inactive; TEAD-YAP inh: inactive; GPR151 activ: inactive; FBW7 activator: inactive

How did COc1ccc(Cl)cc1-n1c(/C=C\c2ccc(F)cc2)nc2ccccc2c1=O do in these assays?
MITF inh: inactive; TEAD-YAP inh: inactive; GPR151 activ: inactive; FBW7 activator: inactive

What do the screens show for `Cc1cccc(OCC(=O)N2CCN(Cc3ccccc3Cl)CC2)c1`?
MITF inh: 66; TEAD-YAP inh: inactive; GPR151 activ: inactive; FBW7 activator: inactive; MITF inh conf: inactive; AS interf ctr: inactive

Results for CN1CCN(Cc2ccc(OC3CCCC3)cc2)CC1CCO (stereo unspecified) ?
MITF inh: inactive; TEAD-YAP inh: inactive; GPR151 activ: inactive; FBW7 activator: inactive

How did CCC(C)N1CCN(Cc2cc(OC)c(O)c(OC)c2)CC1 (stereo unspecified) do in these assays?
MITF inh: 68; TEAD-YAP inh: inactive; GPR151 activ: inactive; FBW7 activator: inactive; MITF inh conf: inactive; AS interf ctr: inactive

What do the screens show for `CCN1CCN(Cc2ccc(F)c(Br)c2)CC1`?
MITF inh: inactive; TEAD-YAP inh: inactive; GPR151 activ: inactive; FBW7 activator: inactive

Results for CCN(CC(=O)Nc1ccc(C#N)c(Cl)c1)CC(=O)Nc1c(F)cccc1F ?
MITF inh: inactive; TEAD-YAP inh: inactive; GPR151 activ: inactive; FBW7 activator: inactive

How did CCN1CCN(Cc2ccc(OC)cc2)CC1 do in these assays?
MITF inh: inactive; TEAD-YAP inh: inactive; GPR151 activ: inactive; FBW7 activator: inactive
